The campaign covered roughly 310,000 compounds. About 14,000 (4.5%) showed an effect of 50% or more. The effect is printed as a negative number. What follows is part of a selection rich in strong results, with near analogues and random picks from the rest.
Each molecule was assayed against human ether-à-go-go-related gene (hERG) potassium channel (human, UniProt Q12809) (assay: primary screen, population patch clamp on CHO cells stably expressing hERG; higher = less effect of the substance).
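Also: peak tail current of the secondary pulse compared with the same well before compound.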

Sequence of human ether-à-go-go-related gene (hERG) potassium channel (Q12809 whole entry, looked up): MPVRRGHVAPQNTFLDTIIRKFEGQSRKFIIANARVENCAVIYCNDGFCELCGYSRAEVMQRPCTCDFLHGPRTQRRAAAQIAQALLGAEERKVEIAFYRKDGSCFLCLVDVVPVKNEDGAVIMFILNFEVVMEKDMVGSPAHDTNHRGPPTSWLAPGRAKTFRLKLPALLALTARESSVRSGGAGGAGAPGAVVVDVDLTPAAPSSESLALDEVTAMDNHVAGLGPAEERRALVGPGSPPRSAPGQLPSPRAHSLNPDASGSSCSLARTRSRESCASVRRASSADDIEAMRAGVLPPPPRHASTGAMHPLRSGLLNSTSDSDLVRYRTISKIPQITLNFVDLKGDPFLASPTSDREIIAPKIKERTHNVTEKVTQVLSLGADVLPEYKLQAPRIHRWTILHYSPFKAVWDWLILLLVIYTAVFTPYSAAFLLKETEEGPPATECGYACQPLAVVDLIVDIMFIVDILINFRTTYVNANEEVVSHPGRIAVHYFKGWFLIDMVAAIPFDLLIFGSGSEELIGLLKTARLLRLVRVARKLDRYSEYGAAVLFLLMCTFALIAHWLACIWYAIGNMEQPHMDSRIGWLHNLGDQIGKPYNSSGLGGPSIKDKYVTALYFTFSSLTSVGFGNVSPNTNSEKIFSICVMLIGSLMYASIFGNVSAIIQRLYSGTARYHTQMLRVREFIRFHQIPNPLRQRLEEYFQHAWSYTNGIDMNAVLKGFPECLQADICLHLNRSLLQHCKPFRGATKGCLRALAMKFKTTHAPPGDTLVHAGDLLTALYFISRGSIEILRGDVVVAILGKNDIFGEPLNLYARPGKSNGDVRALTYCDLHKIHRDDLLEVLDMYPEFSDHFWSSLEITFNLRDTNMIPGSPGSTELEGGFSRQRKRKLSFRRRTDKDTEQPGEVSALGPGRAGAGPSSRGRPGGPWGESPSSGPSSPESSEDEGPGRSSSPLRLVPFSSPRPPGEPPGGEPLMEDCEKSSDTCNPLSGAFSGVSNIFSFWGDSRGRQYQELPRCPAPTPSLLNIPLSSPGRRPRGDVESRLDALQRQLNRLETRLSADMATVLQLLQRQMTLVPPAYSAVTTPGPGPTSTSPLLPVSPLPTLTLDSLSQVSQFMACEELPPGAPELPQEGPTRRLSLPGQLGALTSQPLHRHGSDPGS

Going from `Cc1cc(NC(=O)COC(=O)c2n[nH]c3ccccc23)no1` to `CCc1ccccc1NC(=O)c1cc(=O)c2ccccc2o1`, the “hERG current change (%, negative = inhibition) at 10uM” value falls from 8.9% to -1.16%.

First: O=C(N/N=C/c1cccnc1)c1cccc(Br)c1
Second: CCOc1ccc(CC(=O)N/N=C/c2cccnc2)cc1OCC
The “hERG current change (%, negative = inhibition) at 10uM” value of the first is lower: 10.4% for the first, 14% for the second.

First: C#Cc1ccc([C@@H]2C=C(C(=O)N3CCOCC3)O[C@H](OCCCCO)C2)cc1
Second: O=C(C1=C[C@@H](c2ccc(Br)cc2)C[C@@H](OCCCCO)O1)N1CCOCC1
The “hERG current change (%, negative = inhibition) at 10uM” value of the first is higher: 17.3% for the first, -15.7% for the second.

Compared with `CCO[C@@H]1OC(C(=O)N2CCCCCCC2)=C[C@H](c2ccc(C(F)(F)F)cc2)[C@H]1CCCO`, `CCO[C@H]1OC(C(=O)N2CCCCCCC2)=C[C@@H](c2ccc(C(F)(F)F)cc2)[C@@H]1CCCO` is lower in “hERG current change (%, negative = inhibition) at 10uM” value: -21.4% for the first, -50.5% for the second.

Going from `CCO[C@@H]1OC(C(=O)N2CCN(C)CC2)=C[C@H](c2ccc(C(F)(F)F)cc2)[C@H]1CCCO` to `O=C(C1=C[C@@H](c2ccc(C(F)(F)F)cc2)C[C@@H](OCCCCO)O1)N1CCOCC1`, the “hERG current change (%, negative = inhibition) at 10uM” value falls from -1.51% to -3.65%.

Compared with `O=C(C1=C[C@@H](c2ccc(Br)cc2)C[C@@H](OCCCCO)O1)N1CCN(Cc2ccccc2)CC1`, `O=C(C1=C[C@H](c2ccc(Br)cc2)C[C@H](OCCCCO)O1)N1CCN(Cc2ccccc2)CC1` is higher in “hERG current change (%, negative = inhibition) at 10uM” value: -91.7% for the first, -80.8% for the second.

Going from `C#Cc1ccc([C@@H]2C=C(C(=O)N3CCN(Cc4ccccc4)CC3)O[C@H](OCCCCO)C2)cc1` to `O=C(C1=C[C@@H](c2ccc(C(F)(F)F)cc2)C[C@@H](OCCCCO)O1)N1CCN(Cc2ccccc2)CC1`, the “hERG current change (%, negative = inhibition) at 10uM” value falls from -56% to -60.6%.

Compared with `C#CCNC(=O)C1=C[C@H](c2ccc(C(F)(F)F)cc2)C[C@H](OCCCCO)O1`, `C#CCNC(=O)C1=C[C@@H](c2ccc(C(F)(F)F)cc2)C[C@@H](OCCCCO)O1` is lower in “hERG current change (%, negative = inhibition) at 10uM” value: -6.12% for the first, -53.8% for the second.

Compared with `CN1CCN(C(=O)C2=C[C@H](c3ccc(Br)cc3)C[C@H](OCCCCO)O2)CC1`, `CN1CCN(C(=O)C2=C[C@@H](c3ccccc3)C[C@@H](OCCCCO)O2)CC1` is higher in “hERG current change (%, negative = inhibition) at 10uM” value: -47.7% for the first, -6.11% for the second.

First: C#Cc1ccc([C@H]2C=C(C(=O)N3CCN(Cc4ccccc4)CC3)O[C@@H](OCc3ccc(CO)cc3)C2)cc1
Second: O=C(C1=C[C@H](c2ccc(C(F)(F)F)cc2)C[C@H](OCc2ccc(CO)cc2)O1)N1CCN(Cc2ccccc2)CC1
The “hERG current change (%, negative = inhibition) at 10uM” value of the first is higher: -13.3% for the first, -15.2% for the second.

Compared with `O=C(C1=C[C@H](c2ccccc2)C[C@H](OCCCCO)O1)N1CCN(Cc2ccccc2)CC1`, `O=C(C1=C[C@H](c2ccc(C(F)(F)F)cc2)C[C@H](OCCCCO)O1)N1CCN(Cc2ccccc2)CC1` is lower in “hERG current change (%, negative = inhibition) at 10uM” value: -38.9% for the first, -49.6% for the second.

Compared with `C#CCNC(=O)C1=C[C@@H](c2ccc(C#C)cc2)C[C@@H](OCCCCO)O1`, `O=C(C1=C[C@@H](c2ccc(C(F)(F)F)cc2)C[C@@H](OCCCCO)O1)N1CCCCCCC1` is lower in “hERG current change (%, negative = inhibition) at 10uM” value: -3.88% for the first, -51.3% for the second.

Compared with `CC(=O)Nc1ccc(S(=O)(=O)NNC(=S)NCc2ccco2)cc1`, `Cc1ccc(C(=O)N/C(=C/c2cccs2)C(=O)NCc2ccco2)cc1` is lower in “hERG current change (%, negative = inhibition) at 10uM” value: 12.1% for the first, -15.8% for the second.

Going from `COc1ccc(-c2csc(N(CCCN3CCOCC3)C(=O)CCl)n2)cc1.Cl` to `O=C(C1=C[C@H](c2ccc(C(F)(F)F)cc2)C[C@H](OCCCCO)O1)N1CCOCC1`, the “hERG current change (%, negative = inhibition) at 10uM” value falls from 3.28% to -23.7%.

Going from `CC1(C)C2CCC(C2)C1(C)NC(=O)C[N+](C)(C)C.[Cl-]` (centres unmarked) to `CC1(C)CC(OC(=O)c2ccccc2)CC(C)(C)N1`, the “hERG current change (%, negative = inhibition) at 10uM” value falls from 12.6% to 9.14%.

First: Cc1nc(NC(=O)/C=C/c2ccccc2)sc1C(=O)Nc1ccccc1Cl
Second: COc1ccc(NC(=O)c2oc3ccccc3c2NC(=O)C(C)(C)C)cc1
The “hERG current change (%, negative = inhibition) at 10uM” value of the first is higher: 13.3% for the first, 11.3% for the second.

Compared with `c1ccc(-c2ncc(CN3CCN(c4ccccn4)CC3)[nH]2)cc1`, `N/C(=N\OC(=O)c1ccccc1)c1ccccn1` is higher in “hERG current change (%, negative = inhibition) at 10uM” value: -14.1% for the first, 12.9% for the second.

Compared with `CCOC(=O)c1cnc(-n2nc(C)cc2C)nc1NC1CCCC1`, `Cc1ccc(S(=O)(=O)NNC(=O)C2CCCCC2)cc1` is higher in “hERG current change (%, negative = inhibition) at 10uM” value: -26.2% for the first, 9.57% for the second.

Compared with `CC(C)NCc1nnc(-c2ccc(Cl)cc2)o1`, `NC(=O)[C@@H]1CCCN1Cc1nc(-c2ccc(C(F)(F)F)cc2)no1` is lower in “hERG current change (%, negative = inhibition) at 10uM” value: 15.9% for the first, -5.68% for the second.

Going from `C=CCOC(=O)C1=C[C@H](c2ccc(Br)cc2)[C@@H](CCCO)[C@H](OCC)O1` to `C=CCOC(=O)C1=C[C@@H](c2ccc(Br)cc2)[C@H](CCCO)[C@@H](OCC)O1`, the “hERG current change (%, negative = inhibition) at 10uM” value rises from -55.3% to -22.6%.

Compared with `C=CCOC(=O)C1=C[C@@H](c2ccccc2)[C@H](CCCO)[C@@H](OCC)O1`, `CCCOC(=S)NC(=O)c1sc2ccccc2c1Cl` is higher in “hERG current change (%, negative = inhibition) at 10uM” value: -9.65% for the first, 12.3% for the second.

Going from `COc1ccc(OC)c(NC(=O)c2ccc(CN3CCc4ccccc4C3)cc2)c1` to `CCCNC(=O)Cc1c(C)n(C(=O)c2ccc(Cl)cc2)c2ccc(OC)cc12`, the “hERG current change (%, negative = inhibition) at 10uM” value rises from 3.78% to 14.6%.

Going from `O=C(Nc1ccc(F)cc1)c1cccc(C(=O)Nc2ccc(F)cc2)c1` to `Cc1ccc(C(=O)N/C(=C\c2cccs2)C(=O)NCc2ccncc2)cc1`, the “hERG current change (%, negative = inhibition) at 10uM” value falls from -28.4% to -52.9%.

Compared with `O=C(CN1C(=O)S/C(=C\c2ccc(O)c([N+](=O)[O-])c2)C1=O)Nc1ccc(N2CCOCC2)cc1`, `Cc1ccc(C(=O)N2CCN(c3ccc([N+](=O)[O-])c(N4CCOCC4)c3)CC2)cc1` is lower in “hERG current change (%, negative = inhibition) at 10uM” value: 12.2% for the first, -60% for the second.

Compared with `O=C1CCC(=O)N1OCCCOc1ccc2c(c1)CCC2`, `O=C1CCc2cc(S(=O)(=O)N3CCC(C(=O)NCc4ccccc4Cl)CC3)ccc2N1` is higher in “hERG current change (%, negative = inhibition) at 10uM” value: 1.61% for the first, 4.83% for the second.

First: COC(=O)C1=NNC2(c3ccc(C)cc3)C(=O)N(c3ccc(C)cc3)C(=O)C12 (centres unmarked)
Second: Cc1ccc(C(=O)N/C(=C\c2sccc2C)C(=O)NCc2ccncc2)cc1
The “hERG current change (%, negative = inhibition) at 10uM” value of the first is higher: 16.5% for the first, -30.5% for the second.

Compared with `CCCC(=O)Nc1ccc(C(=O)O)cc1NC(=O)CCC`, `CC(CCC(=O)Nc1nncs1)C(=O)O` (centres unmarked) is lower in “hERG current change (%, negative = inhibition) at 10uM” value: 8.09% for the first, -6.61% for the second.

First: CCNc1cc2n(c(=O)n1)CCc1cc(OC)c(OC)cc1-2
Second: COc1cccc(NC(=O)N2CCN(c3cccc(C)c3)C(C)C2)c1 (centres unmarked)
The “hERG current change (%, negative = inhibition) at 10uM” value of the first is lower: -19.5% for the first, -16% for the second.

Going from `Cc1ccc(C(=O)N/C(=C\c2cccs2)C(=O)NCc2cccnc2)cc1` to `Cc1ccc(C(=O)N/C(=C/c2cccs2)C(=O)NCC2CCCO2)cc1` (centres unmarked), the “hERG current change (%, negative = inhibition) at 10uM” value rises from -58% to -9.01%.

Going from `Cc1ccc(C(=O)NC(=S)NCc2cccnc2)cc1` to `CC(C)c1ccc(NC2CCCN(C(=O)c3cccnc3)C2)cc1` (centres unmarked), the “hERG current change (%, negative = inhibition) at 10uM” value rises from -7.52% to 0.148%.

Compared with `CC(C)c1nc2cc(C(=O)N(C)Cc3ccc(F)cc3)ccc2o1`, `O=C(c1ccc(F)cc1)N1CCN(c2ccc([N+](=O)[O-])c(N3CCOCC3)c2)CC1` is lower in “hERG current change (%, negative = inhibition) at 10uM” value: 1.04% for the first, -58.3% for the second.

Compared with `CC(C)CCNC(=O)CCc1nnc2n(CCCOC(C)C)c(=O)c3ccccc3n12`, `CCOCCCNC(=O)CCc1nnc2n(CCC(C)C)c(=O)c3ccccc3n12` is higher in “hERG current change (%, negative = inhibition) at 10uM” value: -26.7% for the first, -22.5% for the second.

First: CC1CCN(CCCNC(=O)CCc2nnc3n(CCc4ccccc4)c(=O)c4ccccc4n23)CC1
Second: O=C(CCc1nnc2n(CCc3ccccc3)c(=O)c3ccccc3n12)NCCCN1CCCCC1
The “hERG current change (%, negative = inhibition) at 10uM” value of the first is higher: -76.8% for the first, -77.6% for the second.

First: CN1CCN(CCCNC(=O)CCc2nnc3n(Cc4ccccc4Cl)c(=O)c4ccccc4n23)CC1
Second: CC(C)CCn1c(=O)c2ccccc2n2c(CCC(=O)NC3CCN(Cc4ccccc4)CC3)nnc12
The “hERG current change (%, negative = inhibition) at 10uM” value of the first is higher: 5.29% for the first, -49.6% for the second.

First: CC(C)CCn1c(=O)c2ccccc2n2c(CCC(=O)NCC3CCCO3)nnc12 (centres unmarked)
Second: CC(C)Cn1c(=O)c2ccccc2n2c(CCC(=O)NC3CCN(Cc4ccccc4)CC3)nnc12
The “hERG current change (%, negative = inhibition) at 10uM” value of the first is higher: -1.79% for the first, -39.4% for the second.

Going from `CC(C)OCCCn1c(=O)c2ccccc2n2c(CCC(=O)NC3CCN(Cc4ccccc4)CC3)nnc12` to `O=C(c1cccc2ccccc12)N1CCN(c2ccc([N+](=O)[O-])c(N3CCOCC3)c2)CC1`, the “hERG current change (%, negative = inhibition) at 10uM” value rises from -51.4% to -13.7%.

Compared with `CC(O)[C@@H](C(=O)N1CCNCC1)n1cc(CCCCN)nn1.Cl` (some centres unmarked), `COc1cccc(N2CCN(C(=O)c3ccc(=O)oc3)CC2C)c1` (centres unmarked) is lower in “hERG current change (%, negative = inhibition) at 10uM” value: 14.3% for the first, -59.7% for the second.

Going from `O=C(c1ccc(F)cc1)N1CCN(c2ccc([N+](=O)[O-])c(N3CCCCC3)c2)CC1` to `O=C(c1ccccc1)N1CCN(c2ccc([N+](=O)[O-])c(N3CCOCC3)c2)CC1`, the “hERG current change (%, negative = inhibition) at 10uM” value rises from -15.3% to -7.22%.

First: O=C(c1ccc2ccccc2c1)N1CCN(c2ccc([N+](=O)[O-])c(N3CCOCC3)c2)CC1
Second: Cc1cccc(N2CCN(C(=O)c3ccc4nc(-c5ccco5)c(-c5ccco5)nc4c3)CC2C)c1 (centres unmarked)
The “hERG current change (%, negative = inhibition) at 10uM” value of the first is lower: -18.8% for the first, 2.44% for the second.

First: C=CCSc1n[nH]c(-c2ccc(OCCCC)cc2)n1
Second: CC(C)CCNc1cc(=O)n(C)c(=O)n1C
The “hERG current change (%, negative = inhibition) at 10uM” value of the first is lower: -7.32% for the first, 4.5% for the second.
